± gives the standard deviation of the averaged measurements.
Legend:
Conditions in all cases: concentration: 10 µM; 24 h
HCC1569 [1] = assay: cell number relative to DMSO (% of DMSO); higher = more cells (less growth inhibition / toxicity)
How it was run: (§1)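 Cell number or H1.0 nuclear intensity appears as percent of the plate control, based on the median of replicates. Measurements came from HCC1569 and TDF cells exposed in triplicate to compounds at 10 µM for 24 h at 37 °C, then imaged in six fields per well at ×10. Positional effects were smoothed out of HCC1569 values.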

TDF [2] = assay: as above
How it was run: as §1

TDF [3] = assay: H1.0 immunofluorescence intensity relative to DMSO (% of DMSO); higher = stronger H1.0 induction, active = 120 or more
How it was run: as §1

HCC1569 [4] = assay: H1.0 immunofluorescence intensity relative to DMSO (% of DMSO); higher = stronger H1.0 induction, active = 140 or more
How it was run: as §1
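Throughout, for H1.0 immunofluorescence intensity relative to DMSO: TDF is a line of transformed human dermal fibroblasts of mesenchymal origin.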
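Throughout, for cell number relative to DMSO: TDF denotes transformed human dermal fibroblasts of mesenchymal origin.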

SMILES | cell number (HCC1569 [1]) | cell number (TDF [2]) | H1.0 immunofluorescence intensity (TDF [3]) | H1.0 immunofluorescence intensity (HCC1569 [4])
C#CCN(C)C(C)Cc1ccccc1.Cl [(R)-(-)-Deprenyl.HCl] | 104 | 103 | 97.8 (inactive) | 101 (inactive)
NC(=O)COc1c(F)cc(SCCNS(=O)(=O)c2ccccc2)cc1F | 106 | 102 | 93.5 (inactive) | 106 (inactive)
COc1cc2c(cc1O)CCNC2C (stereo not given) [Salsoline] | 100 | 104 | 91 (inactive) | 95.5 (inactive)
CN(C)CCc1ccc(O)cc1.CN(C)CCc1ccc(O)cc1.O=S(=O)(O)O [Hordenine sulfate] | 99.3 | 99.9 | 104 (inactive) | 99.9 (inactive)
CC(C(O)CCC(C)(C)O)C1CCC2(O)C3=CC(=O)C4CC(O)C(O)CC4(C)C3CCC12C (stereo not given) [Ecdysone] | 103 | 112 | 90.8 (inactive) | 88.8 (inactive)
CN1CC(C(=O)NC2(C)OC3(O)C4CCCN4C(=O)C(Cc4ccccc4)N3C2=O)C=C2c3cccc4[nH]cc(c34)CC21 (stereo not given) [Ergotamine] | 97.8 | 108 | 95.3 (inactive) | 106 (inactive)
Cc1cc2c(C(C)C)c(O)c(O)c(C=O)c2c(O)c1-c1c(C)cc2c(C(C)C)c(O)c(O)c(C=O)c2c1O [Gossypol] | 80.6 ± 22 | 99.6 ± 5.5 | 92.2 (inactive) | 103 (inactive)
COC(=O)c1cc2c(cn1)[nH]c1ccccc12 [Methyl beta-carboline-3-carboxylate] | 98.8 | 105 | 90.1 (inactive) | 95.3 (inactive)
NCC(CP(=O)(O)O)c1ccc(Cl)cc1 (stereo not given) [Phaclofen] | 106 | 100 | 95.8 (inactive) | 79.9 (inactive)
C[N+](C)(C)CC(=O)O.[Cl-] [Betaine hydrochloride] | 104 | 113 | 89.4 (inactive) | 82.7 (inactive)
CCCN1CCCC2Cc3[nH]ncc3CC21 (racemic) | 99.6 | 96.7 | 100 (inactive) | 106 (inactive)
COc1ccc(C(=O)N2CCCC2=O)cc1 [Aniracetam] | 100.1 ± 0.23 | 97.8 ± 14 | 92.7 (inactive) | 95 (inactive)
CCCCC(C)C(OC(=O)CC(CC(=O)O)C(=O)O)C(CC(C)CCCCCCC(O)CC(O)C(C)N)OC(=O)CC(CC(=O)O)C(=O)O (stereo not given) [Fumonisin B2] | 100 | 102 | 97.3 (inactive) | 89.7 (inactive)
CC(C)N(CCC(C(N)=O)(c1ccccc1)c1ccccn1)C(C)C.O=P(O)(O)O (stereo not given) [Disopyramide phosphate] | 106 | 105 | 97.6 (inactive) | 94.1 (inactive)
NCCc1c[nH]c2ccc(C(N)=O)cc12.O=C(O)C=CC(=O)O [5-Carboxamidotryptamine maleate] | 100 | 103 | 91.3 (inactive) | 87.6 (inactive)
Cc1[nH]c2ccc(O)cc2c1CCN.O=C(O)C=CC(=O)O [2-Methyl-5-hydroxytryptamine maleate] | 106 | 98.7 | 98.3 (inactive) | 85.2 (inactive)
COC(=O)C1(O)CC2OC1(C)n1c3ccccc3c3c4c(c5c6ccccc6n2c5c31)C(=O)NC4 (stereo not given) [K-252a, Nocardiopsis sp.] | 33.7 | 2.54 | – | 75.8 (inactive)
Clc1ccc(C(c2ccc(Cl)cc2)n2cc[n+](CC(OCc3ccc(Cl)cc3Cl)c3ccc(Cl)cc3Cl)c2)cc1.[Cl-] (stereo not given) [Calmidazolium chloride] | 17.8 | 0.84 | – | 95.3 (inactive)

— the supplement of paper PMC7156485
